High-throughput results deposited in PubChem BioAssay by Broad Institute.
PglD DTNB: C. jejuni PglD acetyltransferase inhibitors, primary screen, biochemical, DTNB colorimetric, single point; purified PglD enzyme, DTNB colorimetric CoA detection; inhibition, % at 12.5 µM; actives 0.098% (n = 360,000); AID 602405, 2012; in the data active = inhibition above about 16%, passing the limit was not always enough; inconclusive = no clear call, values can overlap the other calls
Rtt109 Vps75: inhibitors of C. albicans Rtt109/Vps75 HAT, primary screen, biochemical, ThioGlo CoA-SH fluorescence, plate reader | AID 540336, 2011 | inhibition, % at 34.9 µM | Histone acetyltransferase RTT109 (Candida albicans (strain SC5314 / ATCC MYA-2876)), … | purified Rtt109/Vps75, 4 h | actives 0.16% (n = 330,000);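 active = inhibition of at least 50% in every replicate; inconclusive = best replicate reaches 50% inhibition but some replicates fall short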
Target sequence (Q5AAJ8 whole entry, looked up): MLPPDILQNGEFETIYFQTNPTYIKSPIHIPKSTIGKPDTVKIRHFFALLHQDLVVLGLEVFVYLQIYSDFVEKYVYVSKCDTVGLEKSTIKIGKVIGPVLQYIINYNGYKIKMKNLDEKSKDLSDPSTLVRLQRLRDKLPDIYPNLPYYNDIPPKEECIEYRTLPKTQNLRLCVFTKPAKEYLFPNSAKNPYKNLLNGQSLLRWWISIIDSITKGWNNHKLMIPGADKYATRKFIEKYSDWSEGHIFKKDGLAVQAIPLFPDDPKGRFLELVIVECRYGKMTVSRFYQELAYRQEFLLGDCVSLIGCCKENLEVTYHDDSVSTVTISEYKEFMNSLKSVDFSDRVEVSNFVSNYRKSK
DENV2 CPE: inhibitors of DENV2 cytopathic effect, primary screen, cell-based, plate reader, single concentration; DENV2-infected cells, cytopathic effect rescue; CPE inhibition, % at 9.99 µM; actives 1.7% (n = 350,000); AID 651640, 2012; in the data active = CPE inhibition above about 20%, passing the limit was not always enough; inconclusive = no clear call, values can overlap the other calls; tested in BHK-21 cells;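 also: 0% = median of neutral control wells and 100% = median of positive control wells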
N-glyco inh: increase of ERlucT glycosylation luciferase signal, primary screen, N-linked glycosylation inhibitor project, D54 ERlucT cells, luminescence, set 2. actives 0.23% (n = 360,000). D54 ERlucT glycosylation luciferase reporter, 24 h; percent of 100 nM tunicamycin response. reporter increase, % at 12.5 µM. AID 588692, 2011;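 active = mean luciferase reporter signal, scaled so untreated is 0 and the glycosylation-blocking control 100, at or above a set limit in every replicate; inconclusive = mean reaches the limit but not every replicate does; inactive = mean below the limit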;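 also: luciferase carries N-glycosylation sites so blocking glycosylation raises the light; 0% = median of neutral control wells and 100% = median of 100 nM tunicamycin wells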
PglD inh SP: PglD acetyltransferase inhibitors, confirmation, biochemical, DTNB absorbance, single point, cherry-picked samples; inhibition, % at 20 µM; 320 tested, under 10 active; shares compounds with PglD DTNB; Purified C. jejuni PglD, DTNB absorbance 412 nm; AID 743156, 2013;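 active = mean inhibition across replicates of at least 20% with every single replicate also at 20% or more; inconclusive = mean inhibition at least 20% but some replicate falls below 20%; inactive = mean inhibition under 20% and not all replicates reach it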;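 also: initial rate of CoA release by acetyl transfer from AcCoA to the UDP-4-amino sugar; 0% = median of neutral control wells and 100% = median of positive control wells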
Active calls of the source: *; ? = inconclusive; nt = no result given; ! = not confirmed by another sample. The sample as a whole holds a higher share of hits than the screen did.

SMILES	PglD DTNB	Rtt109 Vps75	DENV2 CPE	N-glyco inh	PglD inh SP
O=C(c1cccnc1)N1CC2(C1)[C@H](c1ccccc1)[C@@H](CO)N2CC1CC1	nt	nt	9.9	nt	nt
O=C(CSCCO)Nc1cccc(C(F)(F)F)c1	23.2*	-0.6	nt	-1.1	-0.7
C[C@H](CO)N1C[C@H](C)[C@@H](CN(C)Cc2ccccc2)Oc2ccc(NC(=O)C3CC3)cc2CC1=O	2.9	nt	4.9	nt	nt
CNS(=O)(=O)c1cc(S(=O)(=O)NC)c2cccc3c2c1NC3=O	76.6*	-7.3	-7.3	1.7	1.3
COC(CNc1cc(=O)oc2ccccc12)OC	22.8*	4.8	nt	-0.2	0.5
O=C(C1CCCC1)N1C[C@H]2[C@@H](c3ccccc31)[C@H](CO)N2C(=O)c1ccccc1	3.1	nt	-10.2	nt	nt
CCCCn1c(SCC(=O)N2CCCCC2)nc2cc(S(N)(=O)=O)ccc21	45.5*	-12.0	nt	0.8	2.1
COCC(=O)N1CC2(CCN(C(=O)CN3CCOCC3)CC2)c2c([nH]c3cc(OC)ccc23)[C@@H]1CO	nt	nt	-2.1	nt	nt
FC(F)(F)c1ccncc1-c1nnc(C2CCCCC2)o1	21.9*	-3.1	4.0	-0.6	0.3
CCn1c(SCC(=O)Nc2ccc3c(c2)OCCO3)nnc1-c1ccccn1	76.5*	-9.2	nt	2.4	-3.6
CCOc1ccc2[nH]c3nc(SCC(=O)NCC4CCCO4)nnc3c2c1 (centres undefined)	24.0*	-2.4	-5.8	0.3	2.2
CC1CN2C(c3ccc([N+](=O)[O-])cc3)=CSC2=N1 (centres undefined)	74.9*	5.8	-2.7	0.3	1.8
COc1cccc(C(=O)NNC(=O)C(=O)Nc2cccc(Cl)c2C)c1	21.7*	-0.1	1.0	1.8	9.8
COc1cccc(-c2ncc3ccccc3c2COC(=O)c2ccc(C(C)(C)C)cc2)c1	-9.3	-3.5	-2.7	-7.3	nt
CO[C@@H]1CN(C)C(=O)c2ccc(NC(C)=O)cc2OC[C@H](C)N(Cc2nccs2)C[C@@H]1C	-0.9	nt	-3.9	nt	nt
C/C(=N/OCO/N=C(/C)c1ccc(F)cc1)c1ccc(F)cc1	25.9*	0.2	0.4	-13.3	-0.3
Cc1ccc2nc(/C(C#N)=N/O)[nH]c2c1	37.8*	-9.1	nt	0.1	-12.1
COc1ccccc1/C=C/C(=O)N1CCN(S(=O)(=O)c2cccs2)CC1	31.9*	-3.5	7.2	-3.3	-0.8
Cn1ncc(C(=O)Nc2ccc(OC(F)(F)F)cc2)c1-n1cccc1	21.3*	-24.1	1.9	5.3	-4.7
CO[C@@H](CN(C)C(=O)c1ccccc1F)[C@@H](C)CN([C@H](C)CO)S(=O)(=O)c1ccccc1	2.3	nt	3.8	nt	nt
Cc1cccc(-n2c(O)c(C=Nc3ccccc3O)c3ccccc3c2=O)n1	3.2	-18.2	4.4	0.0	nt
O=c1[nH]c(=S)n2c(c1-c1ccccc1)OC(CBr)C2 (centres undefined)	0.0	nt	?	0.3	nt
CCCCNC(=O)Nc1nnc(-c2ccccc2)o1	39.4*	2.4	nt	2.0	2.0
C/C=C/c1ccc([C@H]2[C@@H](CN(C)C(=O)C3CC3)N(C(=O)CC)[C@H]2CO)cc1	-0.7	nt	?	nt	nt
O=C(CN(C(=O)CNC(=O)c1cccs1)c1ccc(F)cc1)NC1CCCCC1	25.2*	-7.9	-0.2	0.5	0.0
SMILES	PglD DTNB	Rtt109 Vps75	DENV2 CPE	N-glyco inh	PglD inh SP
CCCCN1C(=O)c2ccc(C(=O)Nc3ccc(C)c(S(=O)(=O)N(C)C)c3)cc2C1=O	24.9*	6.4	nt	-3.0	-0.8
CCCCNC(=S)NNc1c(Cl)cc(Cl)cc1Cl	22.7*	-3.8	-1.2	-1.3	10.0
O=S(=O)(NC1CCN(Cc2ccccc2)CC1)c1ccc(F)c(F)c1	22.1*	nt	3.7	0.4	2.6
N#Cc1cnn2cc(-c3ncc(C(F)(F)F)cc3Cl)cnc12	47.2*	-6.5	nt	-0.1	-1.9
O=[N+]([O-])c1ccc(O)c(-c2cc(C(F)(F)F)nc(-c3ccccc3)n2)c1	24.6*	0.2	-5.7	-12.6	1.5
COc1ccc(NC(=O)Nc2ccc3c(c2)C(=O)N([C@@H](C)CO)C[C@@H](C)[C@@H](CN(C)C(=O)C2CCCCC2)OCCCC[C@H](C)O3)cc1	-1.1	nt	-17.0	nt	nt
Cc1ccccc1CN1CCCOCCS1(=O)=O	-0.7	3.0	8.6	1.8	nt
CC(c1ccccc1)n1c(CO)nc2ccccc21 (centres undefined)	67.1*	5.2	-3.5	-0.8	2.2
O=C(NCc1ccco1)Oc1ccccc1	21.3*	0.3	nt	-0.9	-6.2
C[C@@H](O)C#Cc1cnc2c(c1)C(=O)N([C@@H](C)CO)C[C@H](C)[C@@H](CN(C)Cc1cccc(F)c1)O2	0.6	nt	5.6	nt	nt
CC(C)NC(=O)N(C)C[C@H]1Oc2cc(C#Cc3ccc(F)cc3)ccc2S(=O)(=O)N([C@H](C)CO)C[C@H]1C	21.2*!	nt	12.6	-0.6	10.0
N#C[C@H]1[C@H](c2ccccc2C2=CCCCC2)[C@@H](CO)N1C(=O)c1cccc(F)c1	nt	nt	1.8	nt	nt
COc1ccccc1NC(=O)N[C@@H]1CC[C@H](CCn2cc(-c3ccccc3OC)nn2)O[C@@H]1CO	-41.1	nt	5.1	nt	nt
Cc1ccc([N+](=O)[O-])c(C(=O)Nc2cccnc2Cl)c1	20.8*	nt	0.1	1.9	-3.8
C[C@H]1CCCCO[C@H](CN(C)C)[C@@H](C)CN([C@@H](C)CO)C(=O)c2cc(NC(=O)Nc3cccc4ccccc34)ccc2O1	3.1	nt	?	nt	nt
CCC(=O)N1[C@@H](CO)[C@H](c2ccccc2)[C@@H]1CNC(=O)CN1CCOCC1	-1.2	nt	-13.0	nt	nt
CCOC(=O)c1c(N)c2cc([N+](=O)[O-])ccc2n1C	2.5	-4.2	1.0	-0.3	nt
C[C@H](CO)N1C[C@H](C)[C@H](CN(C)Cc2ccc(-c3ccccc3)cc2)Oc2ccc(NC(=O)CCN3CCOCC3)cc2C1=O	6.7	nt	0.0	nt	nt
COc1ccc(-c2cc(-c3ccc(OC)cc3)[nH]n2)cc1	31.8*	7.0	nt	-8.4	-3.5
COc1ccc(NC(=O)Nc2ccc3c(c2)C(=O)N([C@H](C)CO)C[C@H](C)[C@H](CN(C)C(=O)Nc2ccc(F)cc2)O3)cc1	0.8	nt	-6.9	nt	nt
C#CC1CCCCC1NC(=O)Nc1cnccc1C(F)(F)F (centres undefined)	20.1*	4.0	-2.2	2.8	-2.2
CO[C@@H]1CN(C)C(=O)c2cc(NC(=O)c3ccccc3F)ccc2OC[C@@H](C)N(CC2CCOCC2)C[C@H]1C	0.7	nt	-1.8	nt	nt
COc1ccc(Nc2ccc(OC)cc2)cc1	1.4	nt	-0.3	-0.5	nt
CO[C@@H](C(=O)N(C)C[C@H]1OCc2ccccc2-c2c(n(C)c3ccccc23)C(=O)N([C@H](C)CO)C[C@@H]1C)c1ccccc1	3.1	nt	2.0	nt	nt
C=C(C)C(=O)Nc1cccc(C2=NOC3(C2)C[C@@H](C(N)=O)N(C(=O)C2(C)CC2)C3)c1 (some centres undefined)	22.9*	-9.7	nt	-2.4	1.9
